Test results taken from PubChem BioAssay AID2108 (National Center for Advancing Translational Sciences (NCATS), 2009).
Records with an inconclusive call do not appear. Active and inactive are the calls of the source. Calls follow the shape of the dose curve; as a rule, active = well fitted curve in the direction sought with a large enough effect; inconclusive = small, poorly fitted or top-dose-only effect, or effect the other way, or another doubt; inactive = no such curve, though single readings can be large or run the other way.

What follows are compounds tested against Alpha-galactosidase A (Homo sapiens) (UniProt P06280) (assay: Confirmation of Inhibitors of Human alpha-Galactosidase Using Spleen Homogenate). Conditions: alpha-galactosidase enzyme activity; series mostly up to 56.2 µM; activity change: at the top concentration.
Chain of Alpha-galactosidase A (Homo sapiens) (P06280 32-429 limits assumed): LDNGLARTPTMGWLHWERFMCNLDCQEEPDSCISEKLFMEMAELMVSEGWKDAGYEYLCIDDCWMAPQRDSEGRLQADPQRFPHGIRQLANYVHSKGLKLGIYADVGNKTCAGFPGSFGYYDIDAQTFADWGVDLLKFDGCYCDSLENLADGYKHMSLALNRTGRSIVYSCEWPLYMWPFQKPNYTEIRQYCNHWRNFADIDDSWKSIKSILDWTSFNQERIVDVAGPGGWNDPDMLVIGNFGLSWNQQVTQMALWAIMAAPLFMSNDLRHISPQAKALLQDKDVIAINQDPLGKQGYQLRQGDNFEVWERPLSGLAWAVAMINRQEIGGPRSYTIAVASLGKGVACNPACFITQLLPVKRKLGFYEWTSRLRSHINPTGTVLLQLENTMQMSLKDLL
Excerpt: NIH Chemical Genomics Center [NCGC]
NIH Molecular Libraries Probe Production Centers Network [MLPCN]
Assay Submitter (PI): Wei Zheng
Alpha-galactosidase is a homodimeric glycoprotein that hydrolyzes the terminal alpha-galactosyl moieties from glycolipids and glycoproteins. Deficiency of this enzyme results in Fabry Disease with progressive accumulation of globotriaosylceramide and other glycosphingolipids in vascular endothelial cells that causes renal failure, myocardial infarction and stroke, and premature death in patients. It has been reported that the improper folding and trafficking of alpha-galactosidase resulting from genetic mutations may account for a significant number of Fabry patients. […] We optimized this alpha-galactosidase assay in 1536-well plate format for identification of novel small molecule inhibitors or activators with structures other than the sugar analogs in order to develop new pharmacological chaperones. In particular, this assay is directed towards discovering compounds active in more natural setting, tissue homogenate, that may have been missed by screens of the purified enzyme under more stringent conditions. This assay attempted to confirm hits from the primary screening.
NCGC Assay Protocol Summary:
This is a fluorogenic enzyme assay with 4-methylumbelliferyl-alpha-D-galactopyranoside as the substrate and human spleen homogenate containing alpha-galactosidase as the enzyme preparation. Upon hydrolysis of this fluorogenic substrate, the resulting product, 4-methylumbelliferone (which excites at 365 nm and emits at 440 nm) can be detected by a fluorescence plate reader. Data were normalized to the controls for basal activity (without enzyme) and 100% activity (with enzyme). The AC50 values were determined from concentration-response data modeled with the standard Hill equation.
Assay buffer: 50 mM citric acid (titrated with potassium phosphate to pH 5.0), 0.01% Tween-20 (pH 5.0 is an optimal condition for this enzyme assay)
1536-well assay protocol for the alpha-galactosidase from human spleen homogenate:
(1) Add 2 ul/well spleen homogenate (1 ug)
(2) Add 23 nL compounds in DMSO solution. The final titration was 0.5 nM to 58 uM.
(3) Add 2 ul of substrate (1 mM final)
(4) Incubate at 37C for 40 min
(5) Add 2 ul stop solution (1M NaOH and 1M Glycine mixture, pH 10)
(6) Detect the assay plate in a ViewLux plate reader (PerkinElmer) with Ex=365 nm and Em=440nm.
Keywords: Alpha-galactosidase, Fabry Disease, pharmacological chaperone, chaperone therapy, high throughput screening, alpha- galactosidase inhibitor, MLSMR, MLSCN, NIH Roadmap, qHTS and NCGC
Also: 0% is about no effect.

Activity change, inactive:
Cc1nc(SCC(=O)N2CCN(c3ccccc3)CC2)c2oc3ccccc3c2n1 11.7%
O=[N+]([O-])c1ccccc1Nc1ccc(O)cc1 -2.47%
Cc1ccc2oc(C(=O)Nc3ccc(S(=O)(=O)N4CCCCC4C)cc3)cc(=O)c2c1 (stereo not given) -5.07%
O=c1oc2ccc(Br)cc2cc1-c1nc2c(s1)CCc1ccccc1-2 -6.87%
CCC1OC23CCCCC2C(C#N)(C(=N)O3)C1(C#N)C#N (stereo not given) 5.38% [at 23.6 µM]
Cc1ccc2c(c1)c1ncnc(N3CCC4(CC3)OCCO4)c1n2C 18.8% [at 23.6 µM]
COCCn1c(=NC(=O)c2ccc3c(c2)OCO3)c(C#N)cc2c(=O)n3cccc(C)c3nc21 2.06% [at 23.6 µM]
CC(=O)Nc1c(S(=O)(=O)c2ccccc2)c2nc3ccccc3nc2n1Cc1ccccc1 48.2%
Nc1ccccc1N=Cc1ccc(-c2cccc(Cl)c2)o1 8.41%
O=S(=O)(c1ccc2nc(-c3ccco3)c(-c3ccco3)nc2c1)N1CCOCC1 4.72%
O=C(Nc1cc(S(=O)(=O)N2CCOCC2)ccc1N1CCCC1)c1cc(=O)[nH]c2ccccc12 -1.95% [at 23.6 µM]
CCC(C)Nc1nc(-c2cccc(OC)c2O)nc2ccccc12 (stereo not given) 1.98%
CCOC(=O)C(CC)Sc1ncnc2c1c(-c1ccccc1)cn2-c1ccc(OC)cc1 (stereo not given) -3.87%
Brc1ccc(C=Nc2ccc(Nc3ccccc3)cc2)s1 -2.92%
CCCc1cc(-c2nc(N)ncc2-c2ccc3c(c2)OCCCO3)c(O)cc1OC -7.45%
Cc1ccc2nc(-c3ccccc3N)[nH]c2c1 20.8%
CC(C)Cn1c(SCC(=O)N2CCCCC2)nc2ccccc2c1=O 2.74% [at 23.6 µM]
Cc1c(C#N)c(N)nc2c3c(sc12)NC(=O)CC3c1ccc(Cl)cc1 (stereo not given) 8.86%
O=c1oc2ccc3ccccc3c2cc1-c1nc2c(s1)CCc1ccccc1-2 8.82%
Cc1cc(C)nc(SCc2cc(=O)c(OC(=O)c3ccco3)co2)n1 2.16% [at 23.6 µM]
Cc1ccc(S(=O)(=O)N2CCN(C(=O)CSc3nc4ccccc4c(=O)[nH]3)CC2)c(C)c1 1.9%
CCOC(=O)Cc1csc(NC(=O)NC2(C(F)(F)F)Oc3cc(Cl)c(Cl)cc3O2)n1 1.02%
O=C(O)C[C@@H]1C(=O)O[C@@H]2C(COC(=O)c3cc(O)c(O)c(O)c3)O[C@@H](OC(=O)c3cc(O)c(O)c(O)c3)[C@@H](OC(=O)c3cc(O)c(O)c4c3[C@H]1[C@H](O)C(=O)O4)[C@H]2OC(=O)c1cc(O)c(O)c(O)c1 (stereo not given in full) 2.68% [at 23.6 µM]
O=S(=O)(c1ccc(F)cc1)N1CCOCC1 2.82%
Cc1ccccc1S(=O)(=O)N1CCOCC1 3.91%
COc1ccccc1NCC(=O)c1ccc(C)c(C)c1 -6.57%
CCN(CC)S(=O)(=O)c1ccc2c(c1)C(=NNc1ccccc1)c1cc(S(=O)(=O)N(CC)CC)ccc1-2 -3.74%
COc1cc([C@@H]2c3cc4c(cc3[C@@H](OC3OC5COC(C)OC5C(O)C3O)[C@H]3COC(=O)[C@H]23)OCO4)cc(OC)c1O (stereo not given in full) -6.56%
CCNc1ccc(C2(O)C(=O)c3ccccc3C2=O)cc1 -1.5%
Fc1ccc(CNc2ccc(N3CCN(Cc4ccccc4)CC3)cc2)cc1 -2.51%
O=C(c1ccc2ccccc2c1)N1CCN(S(=O)(=O)c2ccccc2)CC1 4.96%
COc1ccc(-n2cc(CNCCc3ncc(C)[nH]3)c(-c3ccccc3Cl)n2)cc1 -2.96%
O=c1ccc2cc(O)c(O)cc2o1 5.16%
O=C(Cc1ncc(C(F)(F)F)cc1Cl)NCCc1ccccc1 7.47% [at 23.6 µM]
OCC(O)C1OC(Nc2ccc(Cl)cc2)C(O)C1O (stereo not given) -3.1%
CC1(CCc2ccc3c(c2)OCO3)NC(=O)c2ccccc2N1 (stereo not given) -1.65% [at 23.6 µM]
CC(C)c1nc2cc(C(=O)N3CCNC(=O)C3c3cccc(F)c3)ccc2o1 (stereo not given) 0.0323%
COCCNS(=O)(=O)c1ccc2c(c1)n(C)c(=O)n2C 5.41% [at 23.6 µM]
COc1ccc(/C=C/c2nnc(NC(=O)COc3ccc(Cl)cc3)s2)cc1 5.82%

outcome, inactive:
Oc1ccc(NCc2ccccc2OCc2ccccc2)cc1
